The term residual activity denotes the signal under treatment as a percentage of the control signal.

These results are taken from ChEMBL document CHEMBL2218924, “A broad activity screen in support of a chemogenomic map for kinase signalling research and drug discovery” (Biochem J, 2013).

In test [1] the target is BDNF/NT-3 growth factors receptor (Homo sapiens) (UniProt Q16620). The settings on record: at 10 µM.
Test [2] concerns the target T1, Tyrosine-protein kinase TXK (Homo sapiens) (UniProt P42681).
T1 sequence (whole entry): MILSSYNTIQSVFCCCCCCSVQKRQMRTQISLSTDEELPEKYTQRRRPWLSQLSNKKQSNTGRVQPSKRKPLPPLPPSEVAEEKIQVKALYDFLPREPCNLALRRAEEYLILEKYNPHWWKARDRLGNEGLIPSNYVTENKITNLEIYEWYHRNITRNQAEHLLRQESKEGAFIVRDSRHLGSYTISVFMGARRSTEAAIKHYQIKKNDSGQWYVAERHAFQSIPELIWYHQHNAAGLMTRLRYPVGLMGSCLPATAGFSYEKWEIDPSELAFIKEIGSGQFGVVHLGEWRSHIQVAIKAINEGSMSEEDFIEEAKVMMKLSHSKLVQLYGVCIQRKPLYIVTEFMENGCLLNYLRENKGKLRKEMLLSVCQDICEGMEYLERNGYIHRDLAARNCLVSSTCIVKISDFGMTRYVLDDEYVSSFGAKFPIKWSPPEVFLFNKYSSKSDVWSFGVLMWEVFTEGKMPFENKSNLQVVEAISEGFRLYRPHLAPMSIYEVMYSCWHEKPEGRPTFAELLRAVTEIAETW
The settings on record: at 1 µM.

The target of test [3] is T1, Tyrosine-protein kinase TXK (Homo sapiens). The settings on record: at 10 µM.
In test [4] the target is T2, Serine/threonine-protein kinase ULK2 (Homo sapiens) (UniProt Q8IYT8).
T2 sequence (whole entry): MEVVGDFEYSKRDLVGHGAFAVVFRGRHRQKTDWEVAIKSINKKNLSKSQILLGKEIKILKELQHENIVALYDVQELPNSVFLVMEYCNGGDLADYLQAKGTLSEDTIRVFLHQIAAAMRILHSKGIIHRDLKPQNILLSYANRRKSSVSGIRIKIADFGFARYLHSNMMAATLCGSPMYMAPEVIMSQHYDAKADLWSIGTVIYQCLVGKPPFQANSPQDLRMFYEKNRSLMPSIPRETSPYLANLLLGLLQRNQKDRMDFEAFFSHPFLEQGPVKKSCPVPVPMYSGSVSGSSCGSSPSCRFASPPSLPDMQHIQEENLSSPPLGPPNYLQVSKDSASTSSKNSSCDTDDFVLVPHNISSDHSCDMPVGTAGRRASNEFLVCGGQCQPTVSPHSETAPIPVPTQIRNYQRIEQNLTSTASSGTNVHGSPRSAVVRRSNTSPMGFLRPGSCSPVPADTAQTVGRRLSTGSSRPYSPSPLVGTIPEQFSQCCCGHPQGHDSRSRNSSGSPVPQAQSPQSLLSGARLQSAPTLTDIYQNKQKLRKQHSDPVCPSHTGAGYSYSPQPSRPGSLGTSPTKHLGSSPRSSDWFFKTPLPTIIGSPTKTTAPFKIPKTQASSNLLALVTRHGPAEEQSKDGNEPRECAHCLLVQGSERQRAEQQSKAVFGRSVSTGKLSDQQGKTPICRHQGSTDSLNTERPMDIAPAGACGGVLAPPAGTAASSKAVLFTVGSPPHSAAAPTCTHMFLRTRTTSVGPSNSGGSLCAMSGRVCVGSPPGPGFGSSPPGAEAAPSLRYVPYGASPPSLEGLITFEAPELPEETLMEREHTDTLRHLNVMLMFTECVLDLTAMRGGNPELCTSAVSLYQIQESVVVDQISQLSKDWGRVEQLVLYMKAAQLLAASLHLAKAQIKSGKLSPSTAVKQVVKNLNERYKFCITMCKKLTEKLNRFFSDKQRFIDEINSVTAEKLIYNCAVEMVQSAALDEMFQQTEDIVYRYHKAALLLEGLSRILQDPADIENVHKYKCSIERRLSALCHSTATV
The settings on record: at 1 µM.

Test [5] concerns the target T2, Serine/threonine-protein kinase ULK2 (Homo sapiens). The settings on record: at 10 µM.
Test [6] deals with T3, Serine/threonine-protein kinase ULK3 (Homo sapiens) (UniProt Q6PHR2).
T3 sequence (whole entry): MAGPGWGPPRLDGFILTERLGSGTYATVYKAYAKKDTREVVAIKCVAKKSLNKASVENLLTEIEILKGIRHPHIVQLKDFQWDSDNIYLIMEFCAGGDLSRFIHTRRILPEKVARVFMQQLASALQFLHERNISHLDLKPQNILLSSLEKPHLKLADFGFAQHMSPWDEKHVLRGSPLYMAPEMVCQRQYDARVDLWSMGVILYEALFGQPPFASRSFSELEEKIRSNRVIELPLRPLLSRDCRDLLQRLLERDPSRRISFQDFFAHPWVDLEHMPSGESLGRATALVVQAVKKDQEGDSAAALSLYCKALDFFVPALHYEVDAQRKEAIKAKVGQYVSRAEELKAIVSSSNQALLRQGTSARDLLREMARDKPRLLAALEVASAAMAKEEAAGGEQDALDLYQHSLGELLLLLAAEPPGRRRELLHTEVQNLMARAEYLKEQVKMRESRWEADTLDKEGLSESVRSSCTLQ
The settings on record: at 1 µM.

In test [7] the target is T3, Serine/threonine-protein kinase ULK3 (Homo sapiens). The settings on record: at 10 µM.
In test [8] the target is Serine/threonine-protein kinase VRK2 (Homo sapiens) (UniProt Q86Y07). The settings on record: at 1 µM.
Chain of Serine/threonine-protein kinase VRK2 (Homo sapiens) (Q86Y07 whole entry): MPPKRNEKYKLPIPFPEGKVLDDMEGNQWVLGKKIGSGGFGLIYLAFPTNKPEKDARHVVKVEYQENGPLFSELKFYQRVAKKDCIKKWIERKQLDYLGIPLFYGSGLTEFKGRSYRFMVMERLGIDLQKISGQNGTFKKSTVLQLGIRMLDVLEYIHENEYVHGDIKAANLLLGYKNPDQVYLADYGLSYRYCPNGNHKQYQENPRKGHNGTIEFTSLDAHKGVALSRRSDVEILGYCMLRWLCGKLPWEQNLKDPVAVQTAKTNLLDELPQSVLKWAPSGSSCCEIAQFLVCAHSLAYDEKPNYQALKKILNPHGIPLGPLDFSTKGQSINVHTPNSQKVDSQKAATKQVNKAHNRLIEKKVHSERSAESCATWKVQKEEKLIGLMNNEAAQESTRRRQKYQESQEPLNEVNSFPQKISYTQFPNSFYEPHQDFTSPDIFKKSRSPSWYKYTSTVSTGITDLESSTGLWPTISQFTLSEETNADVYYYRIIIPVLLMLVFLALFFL
Test [9] shares this target. The settings on record: at 10 µM.
In test [10] the target is Serine/threonine-protein kinase WNK2 (Homo sapiens) (UniProt Q9Y3S1). As to conditions: at 1 µM.
Test [11] shares this target. The settings on record: at 10 µM.
The target of test [12] is Serine/threonine-protein kinase WNK3 (Homo sapiens) (UniProt Q9BYP7). As to conditions: at 1 µM.
Chain of Serine/threonine-protein kinase WNK3 (Homo sapiens) (Q9BYP7 whole entry): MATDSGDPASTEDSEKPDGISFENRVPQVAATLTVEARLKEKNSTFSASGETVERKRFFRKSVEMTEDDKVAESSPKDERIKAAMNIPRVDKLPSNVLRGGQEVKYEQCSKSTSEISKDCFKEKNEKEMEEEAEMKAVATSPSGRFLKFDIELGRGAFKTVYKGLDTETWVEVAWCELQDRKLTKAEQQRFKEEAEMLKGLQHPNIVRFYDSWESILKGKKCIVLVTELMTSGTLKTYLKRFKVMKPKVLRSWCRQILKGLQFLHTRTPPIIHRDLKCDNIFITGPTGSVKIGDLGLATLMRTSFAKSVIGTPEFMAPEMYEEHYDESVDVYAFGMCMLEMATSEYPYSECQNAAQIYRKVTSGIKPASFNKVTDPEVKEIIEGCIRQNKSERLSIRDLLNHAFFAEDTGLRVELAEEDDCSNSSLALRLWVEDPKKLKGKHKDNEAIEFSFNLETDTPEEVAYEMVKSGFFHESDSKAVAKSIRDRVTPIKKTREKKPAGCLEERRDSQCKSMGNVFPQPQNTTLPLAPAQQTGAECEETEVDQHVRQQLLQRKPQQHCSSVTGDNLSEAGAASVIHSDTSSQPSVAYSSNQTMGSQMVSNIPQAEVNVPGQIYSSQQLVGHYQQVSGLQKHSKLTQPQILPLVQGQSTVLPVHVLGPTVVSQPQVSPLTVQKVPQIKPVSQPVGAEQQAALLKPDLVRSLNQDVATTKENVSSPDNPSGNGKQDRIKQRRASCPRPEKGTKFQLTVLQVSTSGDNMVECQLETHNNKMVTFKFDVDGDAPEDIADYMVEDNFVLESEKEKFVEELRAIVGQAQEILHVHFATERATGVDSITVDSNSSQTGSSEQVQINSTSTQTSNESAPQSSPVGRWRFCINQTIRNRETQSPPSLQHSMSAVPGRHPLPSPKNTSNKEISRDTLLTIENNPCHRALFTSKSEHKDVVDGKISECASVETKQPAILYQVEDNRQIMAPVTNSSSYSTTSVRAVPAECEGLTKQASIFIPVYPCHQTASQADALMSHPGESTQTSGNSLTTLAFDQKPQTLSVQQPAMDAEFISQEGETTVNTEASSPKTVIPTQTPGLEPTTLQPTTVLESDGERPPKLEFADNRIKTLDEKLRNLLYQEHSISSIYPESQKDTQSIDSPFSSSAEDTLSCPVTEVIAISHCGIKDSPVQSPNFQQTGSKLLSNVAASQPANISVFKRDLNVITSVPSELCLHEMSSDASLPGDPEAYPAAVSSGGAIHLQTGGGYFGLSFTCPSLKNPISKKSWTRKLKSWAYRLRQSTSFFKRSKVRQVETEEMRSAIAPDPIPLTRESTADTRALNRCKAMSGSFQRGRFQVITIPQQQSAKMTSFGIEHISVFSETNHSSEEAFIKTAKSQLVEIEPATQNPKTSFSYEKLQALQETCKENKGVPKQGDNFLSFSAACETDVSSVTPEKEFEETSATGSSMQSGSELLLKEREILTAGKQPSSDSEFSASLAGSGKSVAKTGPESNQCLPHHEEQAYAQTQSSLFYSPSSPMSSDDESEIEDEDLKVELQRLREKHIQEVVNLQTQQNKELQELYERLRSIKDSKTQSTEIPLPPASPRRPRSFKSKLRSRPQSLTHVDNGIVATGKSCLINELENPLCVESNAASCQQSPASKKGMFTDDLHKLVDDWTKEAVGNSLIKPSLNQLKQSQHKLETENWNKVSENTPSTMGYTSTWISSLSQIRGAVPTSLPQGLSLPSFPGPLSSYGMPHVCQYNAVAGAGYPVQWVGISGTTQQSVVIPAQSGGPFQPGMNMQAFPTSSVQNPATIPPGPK
The target is the same in test [13]. As to conditions: at 10 µM.
For test [14], the target named is Tyrosine-protein kinase Yes (Homo sapiens) (UniProt P07947). As to conditions: at 1 µM.
Chain of Tyrosine-protein kinase Yes (Homo sapiens) (P07947 2-543 limits assumed): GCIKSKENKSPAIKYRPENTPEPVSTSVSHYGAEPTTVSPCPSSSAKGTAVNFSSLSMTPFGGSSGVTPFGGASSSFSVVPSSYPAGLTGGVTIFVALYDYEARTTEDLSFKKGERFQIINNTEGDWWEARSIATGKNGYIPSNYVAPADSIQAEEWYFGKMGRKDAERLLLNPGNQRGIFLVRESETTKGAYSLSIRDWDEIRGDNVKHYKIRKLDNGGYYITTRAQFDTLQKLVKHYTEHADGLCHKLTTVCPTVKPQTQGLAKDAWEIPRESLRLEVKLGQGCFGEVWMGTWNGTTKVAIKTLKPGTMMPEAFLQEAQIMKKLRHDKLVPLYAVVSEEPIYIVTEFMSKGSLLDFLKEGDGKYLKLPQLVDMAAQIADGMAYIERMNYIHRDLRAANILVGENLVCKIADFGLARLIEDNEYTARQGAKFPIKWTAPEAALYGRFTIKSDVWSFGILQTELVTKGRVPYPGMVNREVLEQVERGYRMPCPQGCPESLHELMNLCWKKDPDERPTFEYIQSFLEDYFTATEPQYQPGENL
The target is the same in test [15]. As to conditions: at 10 µM.
Test [16] addresses T4, Tyrosine-protein kinase ZAP-70 (Homo sapiens) (UniProt P43403).
T4 sequence (whole entry): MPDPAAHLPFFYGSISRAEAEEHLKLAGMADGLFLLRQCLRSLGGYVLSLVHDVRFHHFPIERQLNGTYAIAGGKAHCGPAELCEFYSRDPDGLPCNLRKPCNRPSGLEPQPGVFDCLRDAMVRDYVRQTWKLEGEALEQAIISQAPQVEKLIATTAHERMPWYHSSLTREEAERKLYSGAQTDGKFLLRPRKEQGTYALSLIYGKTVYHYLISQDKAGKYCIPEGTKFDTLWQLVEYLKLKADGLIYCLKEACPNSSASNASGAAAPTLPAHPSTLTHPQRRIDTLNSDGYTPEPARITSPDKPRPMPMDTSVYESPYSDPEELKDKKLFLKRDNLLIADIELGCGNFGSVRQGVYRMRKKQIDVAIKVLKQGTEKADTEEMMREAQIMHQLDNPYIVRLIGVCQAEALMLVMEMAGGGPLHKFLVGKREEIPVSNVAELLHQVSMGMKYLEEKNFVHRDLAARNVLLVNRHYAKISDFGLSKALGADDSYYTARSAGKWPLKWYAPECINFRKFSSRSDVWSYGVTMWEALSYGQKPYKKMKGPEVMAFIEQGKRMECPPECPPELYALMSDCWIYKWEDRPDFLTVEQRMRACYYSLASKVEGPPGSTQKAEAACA
As to conditions: at 1 µM.

Test [17] concerns the target Death-associated protein kinase 3 (Homo sapiens) (UniProt O43293). The settings on record: at 1 µM.
Test [18] shares this target. The settings on record: at 10 µM.
The target of test [19] is RAF proto-oncogene serine/threonine-protein kinase (Homo sapiens) (UniProt P04049). As to conditions: at 1 µM.
Chain of RAF proto-oncogene serine/threonine-protein kinase (Homo sapiens) (P04049 whole entry): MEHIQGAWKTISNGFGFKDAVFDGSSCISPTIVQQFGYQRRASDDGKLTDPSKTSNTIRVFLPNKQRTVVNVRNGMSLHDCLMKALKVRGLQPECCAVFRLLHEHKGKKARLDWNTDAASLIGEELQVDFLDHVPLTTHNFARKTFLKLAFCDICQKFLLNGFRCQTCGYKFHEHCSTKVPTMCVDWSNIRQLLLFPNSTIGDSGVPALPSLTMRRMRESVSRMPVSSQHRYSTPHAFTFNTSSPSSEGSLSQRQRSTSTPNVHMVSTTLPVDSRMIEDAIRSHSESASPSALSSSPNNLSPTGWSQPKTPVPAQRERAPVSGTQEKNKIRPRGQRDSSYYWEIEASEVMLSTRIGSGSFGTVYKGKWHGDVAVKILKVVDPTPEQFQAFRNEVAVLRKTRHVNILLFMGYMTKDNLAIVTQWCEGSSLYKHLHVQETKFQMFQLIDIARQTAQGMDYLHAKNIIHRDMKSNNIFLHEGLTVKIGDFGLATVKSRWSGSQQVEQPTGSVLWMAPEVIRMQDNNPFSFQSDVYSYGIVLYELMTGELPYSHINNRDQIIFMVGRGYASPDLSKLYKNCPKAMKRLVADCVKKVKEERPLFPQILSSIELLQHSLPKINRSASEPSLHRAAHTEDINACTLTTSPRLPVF
Test [20] has the same target. The settings on record: at 10 µM.

Chain of BDNF/NT-3 growth factors receptor (Homo sapiens) (Q16620 32-822 limits assumed): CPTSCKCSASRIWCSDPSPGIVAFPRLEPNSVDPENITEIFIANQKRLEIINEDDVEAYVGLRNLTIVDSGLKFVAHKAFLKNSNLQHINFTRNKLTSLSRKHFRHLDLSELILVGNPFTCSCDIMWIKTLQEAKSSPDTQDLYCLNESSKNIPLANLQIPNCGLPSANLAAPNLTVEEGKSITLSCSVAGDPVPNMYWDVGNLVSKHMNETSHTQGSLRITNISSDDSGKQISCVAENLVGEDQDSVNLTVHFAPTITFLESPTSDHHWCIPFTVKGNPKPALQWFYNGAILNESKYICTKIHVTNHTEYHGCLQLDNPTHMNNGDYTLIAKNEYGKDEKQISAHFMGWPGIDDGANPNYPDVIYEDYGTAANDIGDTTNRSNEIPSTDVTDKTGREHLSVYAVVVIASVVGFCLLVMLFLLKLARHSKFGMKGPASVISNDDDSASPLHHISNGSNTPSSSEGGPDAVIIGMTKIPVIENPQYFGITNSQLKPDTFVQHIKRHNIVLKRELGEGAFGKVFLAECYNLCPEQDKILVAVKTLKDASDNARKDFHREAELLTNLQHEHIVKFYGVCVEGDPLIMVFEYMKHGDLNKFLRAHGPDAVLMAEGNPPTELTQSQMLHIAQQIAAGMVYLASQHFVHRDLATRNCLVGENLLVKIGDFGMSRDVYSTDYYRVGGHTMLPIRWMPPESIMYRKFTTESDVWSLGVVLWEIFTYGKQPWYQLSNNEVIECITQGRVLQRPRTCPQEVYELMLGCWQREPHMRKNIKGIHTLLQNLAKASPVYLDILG
Chain of Death-associated protein kinase 3 (Homo sapiens) (O43293 whole entry, looked up): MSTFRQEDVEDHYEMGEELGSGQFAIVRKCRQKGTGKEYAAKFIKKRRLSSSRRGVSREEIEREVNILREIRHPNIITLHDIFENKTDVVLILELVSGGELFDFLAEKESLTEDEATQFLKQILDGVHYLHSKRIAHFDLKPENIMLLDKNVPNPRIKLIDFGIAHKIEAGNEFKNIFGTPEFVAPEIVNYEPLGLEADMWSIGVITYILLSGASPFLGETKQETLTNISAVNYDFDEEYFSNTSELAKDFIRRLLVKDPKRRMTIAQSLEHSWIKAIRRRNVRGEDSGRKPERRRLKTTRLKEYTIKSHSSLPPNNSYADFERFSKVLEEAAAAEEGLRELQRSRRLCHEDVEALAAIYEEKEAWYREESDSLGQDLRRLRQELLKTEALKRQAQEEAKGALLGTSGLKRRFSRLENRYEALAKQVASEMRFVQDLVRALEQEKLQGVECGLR

Consider `COc1cc2ncnc(Nc3ccc(Oc4ccccc4)cc3)c2cc1OC`, for which the residual activity in test [1] worked out at 147%; in test [2], 56%; in test [3] it was 34%; in test [4] it was 109%; in test [5] it was 95%; in [6], 96%. In addition, the residual activity is 79% in test [7]; 99% (inactive) in [8]; 73% in [9]; 92% (inactive) in test [10]; 41% in test [11]; 88% (inactive) in test [12]. Besides, the residual activity is 49% in [13]; 9% in test [14]; 4% in test [15]; 114% in [16]; 103% in [17]; 117% in [18].

On to `CC#CC(=O)Nc1cc2c(Nc3ccc(F)c(Cl)c3)ncnc2cn1`, for which the residual activity worked out at 103% in test [1]; 52% in test [2]; 14% in test [3]; 99% in test [4]; 97% in test [5]; 116% in test [6]. Moreover, the residual activity is 97% in test [7]; 97% (inactive) in [8]; 92% in test [9]; 103% (inactive) in test [10]; 84% in test [11]; 102% (inactive) in test [12]. For the same compound, the residual activity in test [13] was determined as 79%; in test [14], 101%; in [15], 90%; in test [16] it was 103%; in [17], 90%; in test [18] it was 100%. Besides, the residual activity in test [19] worked out at 82%; in test [20] it was 92%.

As for `NC(=O)c1ccc2[nH]c(-c3ccc(Oc4ccc(Cl)cc4)cc3)nc2c1`, the residual activity in test [1] was determined as 101%; in test [2], 96%; in test [3] it was 92%; in test [4], 97%; in test [5] it was 93%; in test [6], 90%. For the same compound, the residual activity was 87% in test [7]; 88% (inactive) in [8]; 82% in test [9]; 90% (inactive) in [10]; 78% in [11]; 93% (inactive) in test [12]. Further, the residual activity amounted to 86% in test [13]; 112% in test [14]; 105% in [15]; 95% in test [16]; 92% in [17]; 106% in [18]. Further, the residual activity in test [19] worked out at 75%; in test [20] it was 74%.

With `O=C1NC(=O)c2cc(Nc3ccc(F)cc3)c(Nc3ccc(F)cc3)cc21`, the residual activity in test [1] worked out at 88%; in test [2], 79%; in test [3] it was 27%; in [4], 107%; in test [5], 89%; in test [6] it was 107%. Also, the residual activity is 81% in test [7]; 99% (inactive) in test [8]; 86% in test [9]; 82% (inactive) in test [10]; 34% in test [11]; 87% (inactive) in [12]. Also, the residual activity was determined as 46% in [13]; 61% in test [14]; 10% in test [15]; 113% in test [16]; 104% in test [17]; 99% in [18].

With `COc1cc2ncnc(Nc3ccc(O)c(Br)c3)c2cc1OC`, the residual activity in [1] was 87%; in test [2], 81%; in [3] it was 46%; in [4], 89%; in test [5] it was 76%; in test [6], 91%. For the same compound, the residual activity in [7] was 50%; in test [8], 83% (inactive); in test [9] it was 56%; in [10], 96% (inactive); in test [11], 70%; in [12], 87% (inactive). Further, the residual activity turned out to be 77% in [13]; 25% in test [14]; 2% in test [15]; 144% in test [16]; 83% in test [17]; 58% in [18]. The residual activity was found to be 64% in test [19] and 38% in [20].

`CCC(=O)Nc1ccc2ncnc(Nc3cccc(Br)c3)c2c1`: the residual activity in test [1] is 119%; in test [2] it was 108%; in [3] it was 78%; in test [4], 106%; in test [5], 100%; in test [6], 107%. In addition, the residual activity was 89% in test [7]; 106% (inactive) in [8]; 86% in test [9]; 99% (inactive) in test [10]; 80% in test [11]; 95% (inactive) in test [12]. The residual activity in [13] turned out to be 80%; in test [14], 85%; in test [15], 50%; in [16] it was 86%; in test [17], 75%; in test [18], 100%. Further, the residual activity in test [19] was determined as 77%; in test [20], 90%.

As to `Oc1ccc(-c2nc(-c3ccc(F)cc3)c(-c3ccncc3)[nH]2)cc1`, the residual activity in test [1] came out at 61%; in test [2], 78%; in [3], 43%; in test [4], 112%; in test [5] it was 104%; in [6] it was 102%. For the same compound, the residual activity was 95% in test [7]; 117% (inactive) in test [8]; 86% in test [9]; 118% (inactive) in [10]; 84% in test [11]; 109% (inactive) in [12]. Also, the residual activity was 75% in [13]; 105% in [14]; 34% in test [15]; 117% in test [16]; 121% in [17]; 101% in test [18]. The residual activity in [19] worked out at 14%.
